# Screening data as filed in PubChem.
# This is a sample that favours compounds with a hit; in the whole collection about 3.5% have one here.
# TEAD-YAP block – TEAD-YAP interaction inhibition; inhibition, % at 9.12 µM; HEK-TIYL cells, TEAD-Gal4/YAP UAS-luciferase luminescence; 640,000 tested, 1.4% active; in the data active = inhibition above about 32%;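 also: 0% = median of test compound wells and 100% = reference inhibitor wells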
# FBW7 activator – activators of human E3 ligase FBW7; Q969H0; normalized activity (activation), % at 26.1 µM; AID 1259310; 650,000 tested, 0.13% active; AlphaScreen FBW7–phospho-cyclin E peptide binding, activator screen; in the data active = normalized activity above about 1.9%;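 also: purified mutant Fbw7 with reduced substrate affinity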
# GPR151 ag – activators of human GPR151 | Q8TDV0 | PathHunter beta-arrestin GPR151 cells, luminescence | activation, % at 11.2 µM | 650,000 tested, 1% active | AID 1508602; in the data active = activation above about 4.9%;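 also: 0% = median of compound wells and 100% = cells with positive control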
# Target sequence (Q8TDV0 whole entry, looked up): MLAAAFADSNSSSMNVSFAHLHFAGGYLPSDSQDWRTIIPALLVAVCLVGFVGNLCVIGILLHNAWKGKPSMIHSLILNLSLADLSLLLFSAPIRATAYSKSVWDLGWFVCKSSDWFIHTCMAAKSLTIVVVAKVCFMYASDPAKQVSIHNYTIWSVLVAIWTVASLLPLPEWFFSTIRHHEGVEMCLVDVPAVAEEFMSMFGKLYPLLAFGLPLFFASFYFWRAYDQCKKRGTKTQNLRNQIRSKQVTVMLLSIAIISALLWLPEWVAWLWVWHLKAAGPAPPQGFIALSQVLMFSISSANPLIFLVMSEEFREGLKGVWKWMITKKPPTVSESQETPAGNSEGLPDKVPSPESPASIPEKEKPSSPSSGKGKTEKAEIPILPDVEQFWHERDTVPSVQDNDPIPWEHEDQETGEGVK
# MITF primary – inhibitors of human MITF | AlphaScreen MITF homodimerization, bead proximity signal | inhibition, % at 2.6 µM | 650,000 tested, 0.91% active; in the data active = inhibition above about 50%;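 also: 0% = vehicle wells with protein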
# GPR151 conf act – human GPR151 activation, confirmation screen. shares compounds with GPR151 ag. GPR151 PathHunter beta-arrestin cells, luminescence, 90 min; % of EA-reagent control over plate median. activation, % at 11.2 µM. 6,700 tested, under 10 active. AID 1508609;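 active = mean percent activation across replicates above the confirmation screen cutoff of 4.91%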
# GPR119 ag – GPR119 activation, counter-screen for GPR151 activators; shares compounds with GPR151 ag; GPR119 PathHunter beta-arrestin cells, luminescence, 90 min; 0 = compound-well median, 100 = enzyme-acceptor control; activation, % at 11.2 µM; 6,700 tested, 0.3% active; AID 1508611;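 active = mean percent activation in the counterscreen above 29.09%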;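 also: counterscreen on off-target GPR119 to flag nonselective hits from the GPR151 activator screen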
# The depositor's hits bear a star; x = no result given; ! = a repeat was not active.
SMILES,TEAD-YAP block,FBW7 activator,GPR151 ag,MITF primary,GPR151 conf act,GPR119 ag
COCCNCCOc1ccc(C)cc1C,-4,0,8.1*,35,2,17
CC(=O)c1cccc(-c2nc(C(=O)NC3CCN(Cc4ccccc4)CC3)cs2)c1,-12,0,9.9*,15,0,-6
CN1CCC(=NNC(=O)c2ccc(CN3c4cccc5cccc(c45)S3(=O)=O)cc2)CC1,1,0,6.0*,2,-1,1
NC(=NCCC[C@H](N)C(=O)O)NO,-3,0,5.5*,-5,0,-9
CCc1ccc(-n2c(C)cc(/C=C3/C(=N)N4C=CSC4=NC3=O)c2C)cc1,-4,0,0,14,x,x
Cn1nc(-c2ccccc2)cc1C(=O)N1CCC(Cn2cccn2)CC1,4,0,2,0,x,x
CCc1cc2c(SCc3cn4c(C)cccc4n3)ncnc2s1,-7,0,-2,-3,x,x
CCOC(=O)c1c(NC(N)=O)sc2c1CCCC2,-6,0,0,2,x,x
COC(=O)C1=C(C)N(C)C(=O)NC1c1cc(Cl)c(O)c(OC)c1 (centres undefined),-4,0,-1,-5,x,x
CC(C)n1cc(C2c3[nH]c4ccccc4c3CCN2CCCn2cccn2)cn1 (centres undefined),10,0,-1,13,x,x
CCOc1ccc(N=Cc2c(O)n(CC)c(=S)[nH]c2=O)cc1,0,0,6.0*,-4,0,-2
Nc1cccc(-c2cnn3c(NCC4CC4)ccnc23)c1,-11,0,-1,-10,x,x
Cc1ccc(OCC(=O)OCC(=O)c2ccccc2)cc1C,-4,0,10*,-7,0,11
COc1ccc(C2CC(=O)C=C(Nc3ccc(Br)cc3)C2)cc1OC (centres undefined),-6,0,0,11,x,x
O=C(Cc1ccccc1)NS(=O)(=O)c1ccc(N=NN2CCCCC2)cc1,2,0,7.3*,-1,1,8
Cn1c(=O)c2c(nc3n(-c4cccc5ccccc45)c(-c4ccc(Br)cc4)cn23)n(C)c1=O,6,0,1,12,x,x
O=C(NCc1cccc(C(F)(F)F)c1)C1CCN(c2ccc(NC3CCN(Cc4ccccc4)CC3)nn2)CC1,38*,0,5.6*,15,-1,-10
Cc1cccc(NC(=O)CCN2CCC(C(N)=O)CC2)c1,5,0,1,1,x,x
COc1ccc(-n2nc(C(=O)Nc3nc4ccccc4s3)c3ccccc3c2=O)c(OC)c1,-18,0,-1,-3,x,x
CCOC(=O)c1c(C(=O)OCC)c(C)n(CCc2c[nH]c3ccccc23)c1C,15,0,0,11,x,x
O=C(NC1CCCCC1)c1ccc(CSc2ccc(Cl)cc2)cc1,-4,0,0,-7,x,x
COc1ccc(CN2CCN(C3CCCC3)CC2)cc1OC,9,0,-1,47,x,x
O=C(NC1CCN(Cc2ccccc2)CC1)c1ccc2c(=O)n3c(nc2c1)CCCCC3,-8,0,0,-12,x,x
COc1ccc(OC)c(/C=C2/NC(=O)N(Cc3ccc(Br)cc3)C2=O)c1,3,0,2,-4,x,x
CCOc1ccc(C)cc1S(=O)(=O)n1c(C)nc2ccccc21,0,0,7.2*,-3,0,3
SMILES,TEAD-YAP block,FBW7 activator,GPR151 ag,MITF primary,GPR151 conf act,GPR119 ag
Cn1c(=O)c2ccccc2n(C)c1=S,1,1,5.6*,5,-1,-4
Cn1ncc2c(Nc3ccc(F)cc3)nc(N3CCN(c4ccc(F)cc4)CC3)nc21,-1,0,0,-3,x,x
Cc1ccc(N2NC(=O)/C(=C/c3ccc(-c4cc([N+](=O)[O-])ccc4O)o3)C2=O)cc1,-5,0,0,22,x,x
CCn1c(=O)n(-c2ccccc2C)c(=O)c2c3c(sc21)CN(C(C)=O)CC3,-5,0,9.0*,0,-1,-10
O=CNC(c1ccccc1)c1ccc(Cl)cc1Cl (centres undefined),6,0,9.9*,-36,-1,-9
COc1ccc(-c2nc3c(c4c2C[C@H](c2ccccc2)OC4)CN(C(=O)N[C@@H](C)C(=O)OC(C)C)CC3)c(C)c1,x,0,6.2*,-12,0,3
O=C(NC1CCCC1)C(Cc1ccccc1)NS(=O)(=O)c1cccs1 (centres undefined),-5,0,-1,3,x,x
CCOc1nc(NC(=O)NS(=O)(=O)c2ccccc2)nc(-c2ccccc2)n1,-1,0,5.0*,2,0,1
Cc1ccc(Cn2c(CN3CCCC(C)C3)nc3c2c(=O)n(C)c(=O)n3C)cc1 (centres undefined),10,0,4.9*,-10,1,-4
Cc1nc2c(C(=O)NCc3ccccn3)cnn2c(C)c1Cc1cccc(Cl)c1,1,0,8.1*,-12,2,12
CCN(CC)c1ccc2cc(C(=O)Nc3cccc(OC)c3)/c(=N/O)oc2c1,14,0,-1,22,x,x
COC(=O)CNC(=O)COC(=O)c1ccc(Sc2nc(C)cs2)c([N+](=O)[O-])c1,12,0,0,13,x,x
COc1cc(OC)cc(C(=O)N(CCCN2C(=O)c3cccc4cccc(c34)C2=O)c2cccc(OC)c2)c1,8,0,2,0,x,x
CC(=O)Nc1cccc(NC(C)=C(C#N)C#N)c1,2,0,5.2*,-2,1,3
COc1cc([N+](=O)[O-])ccc1-c1ccc(C(=O)Nc2cc(Cl)cc(Cl)c2)o1,4,0,-1,-4,x,x
COc1ccccc1CN[C@H]1C[C@H]2C(=O)N[C@@H](CC(C)C)C(=O)N2C1,-12,0,6.1*,-13,2,11
CC(=O)c1ccc(NC(=S)NCC2CCCO2)cc1 (centres undefined),-28,0,5.4*,-9,0,5
CC1c2cccn2CCN1S(=O)(=O)c1ccccc1Cl (centres undefined),6,0,5.9*,10,0,4
Nc1nnnn1/N=C/c1ccc(-c2ccc3c(c2)COC3=O)o1,4,0,-1,-17,x,x
O=C(O)CCC(NCC(O)Cn1c2ccccc2c2ccccc21)C(=O)O (centres undefined),2,0,5.6*,-16,2,16
COc1ccccc1/C=N/NC(=O)CN(C1=NS(=O)(=O)c2ccccc21)c1ccccc1,8,0,1,7,x,x
NC(=O)c1cccc2c1NC(c1cccc([N+](=O)[O-])c1)C1CC=CC21 (centres undefined),-5,0,0,14,x,x
COc1cc(/C=c2\sc3nc(-c4ccc(Cl)cc4)nn3c2=O)ccc1OCc1ccccc1,10,0,-1,14,x,x
CC1(C)C(c2ccco2)=[N+]([O-])C2(CCCCCC2=O)N1O (centres undefined),0,0,7.7*,-2,0,14
N#Cc1cc2c(nc1SCC(=O)Nc1ccccc1)CCCC2,-38,0,-1,-7,x,x
Cc1ccc(-n2cnc3cc(C(=O)NCc4ccc(F)cc4)ccc32)cc1Cl,-2,0,5.9*,0,0,-12
